Sfp inh: qHTS Assay for Inhibitors of Bacillus subtilis Sfp phosphopantetheinyl transferase (PPTase) | 4'-phosphopantetheinyl transferase ffp (Bacillus subtilis), Q9F4F7 | Biochemical Sfp PPTase activity, qHTS | Potency, µM, without a hit: largest response in the series, negative = inhibition, most hits filed as inhibitors | actives 3.5% (n = 310,000);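 note: the enzyme is Sfp with the accession as filed and its product quenches rhodamine fluorescence; potency is the fitted concentration of half-maximal effect; 0% = enzyme reaction without inhibitor and -100% = no enzyme wells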
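With Hepes-Na pH 7.6 buffer containing 10 mM MgCl2, Sfp (15 nM) modified BHQ-2-YbbR (12.5 uM) using rhodamine-CoA (5 uM). Two reads 30 minutes apart at 525/598 nm yielded each well's rate.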
Tau FP inhib: qHTS for Inhibitors of Tau Fibril Formation, Fluorescence Polarization | AID 1468, 2008 | K18 P301L tau heparin fibrillization, Alexa594 FP, 6 h | Potency, µM (highest dose often 57.7 µM), without a hit: top-dose activity, negative = inhibition, hits mostly inhibitors | Microtubule-associated protein tau (Homo sapiens), P10636 | actives 0.39% (n = 280,000); note: potency is the fitted concentration of half-maximal effect; nearly all actives have a fitted effect of over 55% in size
Target sequence (P10636 561-689 P618L limits assumed): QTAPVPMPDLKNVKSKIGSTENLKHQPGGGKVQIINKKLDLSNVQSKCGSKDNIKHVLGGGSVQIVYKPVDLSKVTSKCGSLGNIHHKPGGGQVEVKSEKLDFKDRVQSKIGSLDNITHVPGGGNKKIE
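Steps: dispense K18 P301L tau (15 uM plus 0.24 uM Alexa 594 tracer, final) in pH 7 sodium acetate; add compound; add heparin (20 uM final); incubate 6 hr, 37 C; add ThT (30 uM final); after 1 hr ambient, read FP.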
Coupling enz: qHTS Assay for Inhibitors of Fructose-1,6-bisphosphate Aldolase from Giardia Lamblia: Coupling assay counterscreen | coupling enzyme system counterscreen, AmpLite Red fluorescence | activity change, negative = inhibition, % at 58.2 µM, hits read low | actives 0.67% (n = 290,000) | AID 2472, 2010; in the data active = activity change below about -30%
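Fluorescence at 525 nm excitation and 598 nm emission measured inhibition of the coupled detection system without aldolase. Compounds (at 57.5 uM final) were preincubated 10 min at room temperature with coupling enzyme reagent before a 20 min substrate/AmpLite Red step.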
Tau fluor cs: Counterscreen qHTS for Inhibitors of Tau Fibril Formation, Fluorescence Polarization. tau K18 P301L Alexa594 fluorescence, heparin fibrillization. Potency, µM (series often up to 57.7 µM), without a hit: at the highest dose activity change, negative = decrease. actives 0.93% (n = 280,000); note: potency is the fitted concentration of half-maximal effect; nearly all actives have a fitted effect of over 55% in size
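Human K18 P301L tau (15 uM unlabeled plus 0.24 uM Alexa 594-labeled, final) in 100 mM sodium acetate pH 7 was mixed with compound and 20 uM heparin and incubated 6 hr at 37 C.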
Tau fibril ThT: qHTS for Inhibitors of Tau Fibril Formation, Thioflavin T Binding; actives 2.1% (n = 270,000); recombinant tau K18 P301L, heparin-induced fibrillization, ThT fluorescence; Potency, µM (series often up to 57.4 µM), without a hit: at the top dose activity, negative = inhibition, actives largely listed as inhibitors; Microtubule-associated protein tau (Homo sapiens), P10636; note: potency is the fitted concentration of half-maximal effect; nearly all actives have a fitted effect of over 55% in size
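Fibril formation assay: tau K18 P301L at 15 uM with trace Alexa 594 label, heparin inducer 20 uM, pH 7 sodium acetate buffer, 37 C for 6 hr; endpoint ThT signal.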
* hit, by the source's call; ? = inconclusive; nt = no result given; ! = not active in a repeat; [ ] = dose if it differs, or a comment. The list is not random: actives were taken first. Their share in the collection is about 5.2%. Unless noted, calls come from the whole dose curve; as a rule, active = well fitted curve in the direction sought with a large enough effect; inconclusive = small, poorly fitted or top-dose-only effect, or another doubt; inactive = no such curve, though single readings can be large; an effect the other way counts as inactive or inconclusive. Unless noted, % is set by controls: 0 for no effect and ±100 for the full control effect.

SMILES	Sfp inh	Tau FP inhib	Coupling enz	Tau fluor cs	Tau fibril ThT
Clc1cccc(-c2csc(Nc3cccnc3)n2)c1	56.2µM*	13.6%	1.8	?	-19.1%
Cc1ccc(N=Cc2sc(O)c3ccccc23)cc1	31.6µM*	-10.1%	-9.0	?	-8.1%
CCOc1ccc(N(CC)S(=O)(=O)N2CCCC(C(=O)NCCc3ccccc3OC)C2)cc1 (stereo not given)	nt	14.3%	nt	-2.4%	-12.5%
COc1ccc(NC(=O)c2ccc(Cn3cc(Cl)cn3)cc2)cc1	-15.7%	5.8%	-4.0	19.6%[2.34 µM]	1.6%
Cc1ccc(C)c(N2CCN(C(=O)c3cc4cc5ccc(C)cc5nc4o3)CC2)c1	nt	-3.9%	nt	-10.6%	?
O=C(Nc1cccc(Cl)c1)c1ccc(NCCCN2CCOCC2)c([N+](=O)[O-])c1	-10.2%	-8.9%	1.8	?	14.1µM*
c1cncc(CNc2ncncc2-c2ccc3c(c2)OCO3)c1	-20.4%	2.1%	-3.1	0.2%	-3.0%
Cc1cccc2nc(=S)n(C(=O)c3ccco3)n12	15.8µM*	-4.9%	-12.6	-8.0%	4.0%
CCOc1ccc(S(=O)(=O)Nc2cc(Sc3ncn[nH]3)c3oc(=O)sc3c2)cc1	7.94µM*	?	7.6	?	?
COc1ccc(CC(=O)NNC(=O)c2ccccn2)cc1	22.6%	nt	0.4	nt	nt
Cc1ccc(CN(C(=O)COc2cccc([N+](=O)[O-])c2)c2ccccn2)o1	nt	-2.5%	nt	-16.1%	-7.5%
CCOc1ccc(N=Nc2c(C)noc2C)cc1	-2.4%	-11.3%	5.2	-23.1%	15.8µM*
Cc1ccc(NC(=O)N2CCN(C(=O)c3nsc4ccccc34)CC2)cc1C	nt	10.0%	nt	-25.6%	-15.4%
N#CC1=C(N)Oc2c(ccc3ccccc23)C1c1ccsc1 (stereo not given)	56.2µM*	?	-27.8	?	?
COCCn1c(C)cc(C(=O)COc2cccnc2[N+](=O)[O-])c1C	-70.8%	-4.0%	-27.8	-4.7%	-8.1%
CCn1c([N+](=O)[O-])nc2c1c(=O)[nH]c(=O)n2C	-4.8%	-10.0%	-38.1*	4.8%	-14.7%
O=c1[nH]n2c(=O)c3c([nH]c2c1N=Nc1cccc(C(F)(F)F)c1)CCCC3	10.7%	0.4%	5.5	-25.0%	2.82µM*
CCCCN1CCC[C@H]1CNC(=O)c1cc(C#N)c2ccccc2c1OC	0.6%	nt	2.2	nt	nt
C/C(CC(=O)NCc1ccccc1)=N\NC(N)=S	44.7µM*	-1.0%	-1.0	-6.8%	-8.7%
CCOc1ccc(/C=N/NC(=O)Nc2ccccc2)cc1	15.4%	5.6%	-1.4	9.6%	5.9%
CC(=O)c1cc(NC(=O)c2ccc([N+](=O)[O-])cc2)c(=O)oc1C	15.8µM*	?	0.3	-15.8%	?
O=[N+]([O-])c1c(NCCO)cc(N2CCCCCC2)c2nonc12	-1.2%	nt	-8.2	nt	nt
CCCCOc1ccc(N=Cc2cccs2)cc1	-0.6%	-3.1%	4.0	-17.7%	-15.1%
CC(=O)OCCn1c2nc(=O)[nH]c(=O)c-2nc2cc(C)c(C)cc21	7.1%	-11.5%	-19.5	-8.2%	?
Fc1ccc(Nc2nc(SCc3ccc(Cl)cc3)nc3ccccc23)cc1	nt	7.94µM*	nt	?	?
SMILES	Sfp inh	Tau FP inhib	Coupling enz	Tau fluor cs	Tau fibril ThT
O=C(Nc1ccccc1-c1nc2ccccc2[nH]1)c1ccc(S(=O)(=O)N2CCCCC2)cc1	16.6%	12.6µM*	-1.8	?	6.2%
Cc1ccc(C)c(C(=O)CSc2n[nH]c(C)n2)c1	79.4µM*	-4.6%	-0.4	1.3%	0.0%
N#C/C(=C\c1ccc(-c2ccc([N+](=O)[O-])cc2)o1)C(=O)Nc1nc(-c2cccs2)cs1	-19.7%	7.0%	-7.2	?	2.24µM*
COC(=O)C(Cc1c[nH]c2ccccc12)NC(=O)c1cc(-c2ccc(OC)c(OC)c2)oc1C (stereo not given)	31.6µM*	?	-3.2	?	?
O=C(Cn1c(=O)oc2ccccc21)Nc1nc(-c2ccccc2)cs1	1.7%	-14.6%	1.2	-12.0%	3.4%
O=C1C2C3C=CC(C3)C2C(=O)N1/N=C/c1cc(Br)cc([N+](=O)[O-])c1O (stereo not given)	20.3%	-2.1%	1.5	-14.6%	7.94µM*
O=C(CSc1nc2ccccc2s1)Nc1ccc2c(c1)oc1ccccc12	-1.2%	4.7%	-0.7	10.8%	11.7%
Cc1ccccc1NC(=O)CSC(N)=O	14.1µM*	?	3.2	-16.6%	25.1µM*
COc1ccc(CC(=O)NNC(=O)c2cnccn2)cc1	56.2µM*	-9.2%	2.2	-7.4%	-10.7%
Cc1cc(C)n(/N=C/c2c[nH]c3ccccc23)c(=O)c1	6.5%	1.0%	-0.1	-9.0%	-9.7%
COc1ccc(C(=S)N2CCOCC2)cc1OC(=O)c1ccccc1Cl	56.2µM*	nt	0.5	nt	nt
O=C(Nc1ccc(CN2CCOCC2)cc1)c1ccc(-c2cc(Cl)ccc2Cl)o1	2.9%	?	1.9	?	-7.1%
C[C@@H](O)[C@@H]1C(=O)N2C(C(=O)O)=C([C@H]3CCCO3)S[C@H]12	79.4µM*	nt	nt	nt	nt
Cc1ccc(/C=C/C(=O)Nc2ccncc2)o1	-76.6%	-7.7%	1.2	4.1%	?
Cc1cccc(N2CCN(S(=O)(=O)c3ccc4c(c3)C(C(C)C)C(=O)N4)CC2)c1C (stereo not given)	nt	?	nt	-25.3%	5.8%
NC(=O)c1ccc(N2CCN(c3ccccc3F)CC2)c([N+](=O)[O-])c1	7.8%	?	0.6	-28.9%	15.8µM*
COc1cc(OC)c(OC)cc1CN1CCN(Cc2ccc(SC)cc2)CC1	?	0.5%	-0.9	-6.4%	-4.0%
Cc1ccc2nc(/C(C#N)=C/c3ccc(O)c(O)c3)[nH]c2c1	-25.2%	nt	-0.5	nt	nt
COc1ccccc1NC1=C(N2CCCCC2)C(=O)c2ccccc2C1=O	3.6%	?	-50.8*	?	12.6µM*
COc1ccc(OCc2nnc(SCC(=O)N(C)Cc3ccccc3)n2N)cc1	25.1µM*	-4.4%	7.6	-1.6%	-11.2%
CC1(C#CC[N+]2(C)CCCCC2)CCC2C(O1)c1ccccc1OC2(C)C (stereo not given)	56.2µM*	4.7%	-2.6	-5.0%	-7.5%
Cc1[nH]c2ccccc2c1/C=N/NC(=S)NC(C)C	?	13.4%	-1.6	15.8µM*[quencher]	?

Assay outcomes (PubChem BioAssay)
